Compound activity as filed in PubChem BioAssay.
Shown are actives, neighbours in structure and some others; about 3.6% of the full set was active somewhere.
hDAT+cocaine: human DAT dopamine uptake with cocaine, either direction; LLC-PK1 hDAT cells, [14C]-dopamine uptake with cocaine IC80; actives deviate in either direction; B-score at 10 µM; actives 1.3% (n = 110,000); AID 449768;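 active = Z score or B-score, a plate-position-corrected score, falls beyond the plate's 99.7% confidence bounds, in either direction; inactive = both scores lie inside the 99.7% bounds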;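 also: scored against the spread of the other compound wells on the same plate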
Target sequence (Q01959 whole entry, looked up): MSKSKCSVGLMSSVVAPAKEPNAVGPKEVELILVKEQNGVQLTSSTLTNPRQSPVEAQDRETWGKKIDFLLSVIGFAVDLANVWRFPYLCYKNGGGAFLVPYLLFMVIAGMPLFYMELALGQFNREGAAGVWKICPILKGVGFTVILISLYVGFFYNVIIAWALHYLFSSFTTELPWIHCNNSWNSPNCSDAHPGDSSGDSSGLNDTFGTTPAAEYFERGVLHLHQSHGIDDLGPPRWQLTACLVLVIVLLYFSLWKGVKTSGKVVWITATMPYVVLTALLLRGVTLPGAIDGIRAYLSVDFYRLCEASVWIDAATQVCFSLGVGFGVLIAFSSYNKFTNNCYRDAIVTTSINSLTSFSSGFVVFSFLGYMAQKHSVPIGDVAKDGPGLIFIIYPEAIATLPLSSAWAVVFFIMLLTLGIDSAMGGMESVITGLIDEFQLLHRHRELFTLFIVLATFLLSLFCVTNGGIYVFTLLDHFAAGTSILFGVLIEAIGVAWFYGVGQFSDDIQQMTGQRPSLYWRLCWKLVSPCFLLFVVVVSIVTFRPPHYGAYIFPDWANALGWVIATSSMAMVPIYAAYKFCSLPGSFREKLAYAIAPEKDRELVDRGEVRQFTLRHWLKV
bCat KO growth: beta-catenin-lacking colon tumor cell growth suppression. HCT116 beta-catenin knockout viability, CellTiter-Glo, 60 h; stronger effect = lower value. viability, % at 10 µM. actives 1.5% (n = 140,000). AID 818;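 active = viability at or under a set limit, the compound median less 4 SD, cut at about 6% in these data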;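 also: 0% = Hyamine 1622 control at 20 µM and 100% = untreated cell control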
PTEN del growth: PTEN-deleted cell growth suppression | actives 1.2% (n = 140,000) | viability, % at 10 µM | HCT116 PTEN-null viability, CellTiter-Glo, 60 h; stronger effect = lower value;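 active = viability at or below a set limit, 4 SD under the median of all tested compounds, cut at about 3.7% in these data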;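 also: PTEN knockout HCT116 line with beta catenin targeted HCT116 as companion control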
WT yeast gro inh: growth inhibition of WT yeast, mitochondrial fusion screen. inhibition, % at 10 µM. actives 2.1% (n = 190,000). AID 1362. mitochondrial fusion phenotypic screen, WT strain; in the data active = inhibition above about 58%; tested in S. cerevisiae
* marks the source's active call; other numbers are inactive results.

CC1Cc2ccccc2N1c1ncnc2c1nnn2Cc1ccccc1 (centres undefined) was read as hDAT+cocaine -0.32, bCat KO growth 73, PTEN del growth 78 and WT yeast gro inh 65*.
COc1ccc2ccccc2c1CNCCCN1CCOCC1 was read as WT yeast gro inh 21.
CC1CC(=O)N(CC(=O)N2CCCC2)c2ccccc2S1 (centres undefined) was read as hDAT+cocaine -0.23, bCat KO growth 102, PTEN del growth 101 and WT yeast gro inh -2.
For COCCCNC(=O)CS(=O)(=O)Cc1nc(-c2cccc(OC)c2)oc1C the results were hDAT+cocaine -0.61, bCat KO growth 95, PTEN del growth 99 and WT yeast gro inh 75*.
For O=C(NCCN1CCOCC1)NC1(C(F)(F)F)Oc2ccccc2O1 the results were hDAT+cocaine -4.7, bCat KO growth 77, PTEN del growth 74 and WT yeast gro inh 2.
`CC1CCN(C(=S)c2ccc3c(c2)OCO3)CC1` gave hDAT+cocaine 0.065, bCat KO growth 95, PTEN del growth 97 and WT yeast gro inh 20.
Screening FC(F)(F)c1cc(-c2ccccc2)nc(NCc2cccs2)n1 returned bCat KO growth 77, PTEN del growth 80 and WT yeast gro inh 70*.
Screening Cc1cccc(N2CCN(C(=O)C(Cc3ccccc3)n3cccc3)CC2)c1C (centres undefined) returned hDAT+cocaine -0.12, bCat KO growth 35, PTEN del growth 44 and WT yeast gro inh 69*.
`S=C(NCCC1=CCCCC1)NCc1ccco1` gave WT yeast gro inh 69*.
`O=C(/C=C/c1ccc(Cl)cc1)NCCSc1ccccc1` gave bCat KO growth 92, PTEN del growth 100 and WT yeast gro inh 4.
`CN(Cc1ccc(OC(F)F)cc1)Cc1nc2c(Br)cc(Br)cc2c(=O)[nH]1` gave WT yeast gro inh 70*.
Screening COc1ccc(C(=O)N/N=C/c2cc3ccccc3[nH]c2=S)cc1 returned hDAT+cocaine -1.5, bCat KO growth 47, PTEN del growth 56 and WT yeast gro inh 8.
CN(C)CCCN1C(=O)c2cccc3c([N+](=O)[O-])ccc(c23)C1=O was read as bCat KO growth 1.4*, PTEN del growth 1.6* and WT yeast gro inh 58.
`CC[C@@H](C)[C@@H](C(=O)N1CCN(C(=O)OC(C)(C)C)CC1)n1cc(CCCCNC(=O)OC(C)(C)C)nn1` gave hDAT+cocaine 1.9 and WT yeast gro inh -6.
CN(Cc1ccccc1)C(=O)C(C(=O)c1ccc(F)cc1)n1cc(Cl)ccc1=O (centres undefined) was read as WT yeast gro inh 4.
`CCCC(=O)C1=C(O)C(C(=O)OC)C(C)(C)CC1=Nc1cccc2ccccc12` (centres undefined) gave hDAT+cocaine 3*, bCat KO growth 67, PTEN del growth 66 and WT yeast gro inh 37.
Screening CC(=O)c1ccc(NC(=O)COC(=O)c2nc(Cl)ccc2Cl)cc1 returned WT yeast gro inh -11.
`Cc1cc(C)c(C)c(OC(=O)c2sc(Cl)nc2C)c1` gave bCat KO growth 1.7*, PTEN del growth 2.3* and WT yeast gro inh 8.
For Cc1cccc(C)c1NC(=S)NC(C)CCc1ccccc1 (centres undefined) the results were bCat KO growth 54, PTEN del growth 62 and WT yeast gro inh 73*.
For CC(O)CN=c1cc(-c2ccccc2)oc2ccc(Cl)cc12 (centres undefined) the results were hDAT+cocaine -0.021, bCat KO growth 5.7*, PTEN del growth 5 and WT yeast gro inh 27.
CC(Cc1ccsc1)NC(=O)CCc1nnc(CCc2ccccc2)o1 (centres undefined) was read as WT yeast gro inh 2.
CCCCNC(=O)NC(C(=O)OC)C12CC3CC(CC(C3)C1)C2 (centres undefined) was read as WT yeast gro inh 4.
O=C(O)c1cccc(CSc2nc(-c3ccc(Cl)cc3)cc(C(F)(F)F)n2)c1 was read as hDAT+cocaine 3*, bCat KO growth 89, PTEN del growth 83 and WT yeast gro inh 23.
`CCN1/C(=C/c2ccc3cc(C)ccc3[n+]2CC)Sc2cc(C)c(C)cc21` gave WT yeast gro inh 92*.
O=C(O)C[C@H]1c2ccccc2S(=O)(=O)N1C1CCCC1 was read as hDAT+cocaine -0.057.
CC1(C(=O)N/N=C/c2ccc([N+](=O)[O-])o2)CC1(Br)Br (centres undefined) was read as bCat KO growth 2.6*, PTEN del growth 2.5* and WT yeast gro inh 7.
`N=c1c2c(n(Cc3ccc([N+](=O)[O-])cc3)c3c1CCC3)CCCC2` gave WT yeast gro inh 67*.
`CCc1cccc(NC(=O)c2ccc(Br)o2)c1` gave hDAT+cocaine 4.9*, bCat KO growth 89, PTEN del growth 85 and WT yeast gro inh 52.
Screening Cc1ccc(-c2nc(CSc3nc4ccccc4c(=O)n3C)cs2)cc1 returned bCat KO growth 47, PTEN del growth 56 and WT yeast gro inh 15.
CCOc1ccccc1N1CCN(C(=O)c2ccncc2)CC1 was read as hDAT+cocaine -1.5, bCat KO growth 100, PTEN del growth 108 and WT yeast gro inh 9.
For CCN1CCc2nc(NC(=O)c3ccccc3)sc2C1 the results were bCat KO growth 94, PTEN del growth 96 and WT yeast gro inh 81*.
For CCOC(=O)Cc1c(Sc2ccccc2)c2cc(C)ccc2n1C the results were bCat KO growth 89, PTEN del growth 86 and WT yeast gro inh 68*.
For Cc1cc(OCC(=O)Nc2ccncc2)cc(C)c1Br the results were hDAT+cocaine 0.58, bCat KO growth 78, PTEN del growth 76 and WT yeast gro inh 74*.
Screening Nc1[nH]n2c(=O)cc(-c3ccccc3)nc2c1N=Nc1ccccc1 returned hDAT+cocaine -0.23, bCat KO growth 3.7*, PTEN del growth 8 and WT yeast gro inh 20.
Screening O=C(Nc1ccccc1Sc1ccccc1)c1ccccc1F returned hDAT+cocaine -1.3.
COc1ccc(-n2c(-c3ccc(Br)cc3)nc(=S)c3c2CCCC3)cc1 was read as bCat KO growth 62, PTEN del growth 59 and WT yeast gro inh 63*.
`OC[C@@H](O)[C@@H](O[C@H]1O[C@H](CO)[C@@H](O)[C@H](O)[C@H]1O)[C@H](O)[C@@H](O)CO` gave hDAT+cocaine -0.53 and WT yeast gro inh -4.
For CCOC(=O)N1CCN(C(=S)NC(=O)c2ccnn2C)CC1 the results were bCat KO growth 96, PTEN del growth 94 and WT yeast gro inh 1.
For CCOC(=O)/C(=C/C=C1\Sc2cc(C)c(C)cc2N1CC)C(C)=O the results were WT yeast gro inh 45.
COc1ccc(C(=O)Nc2ccccc2C(=O)NC(Cc2c[nH]c3ccccc23)C(=O)O)cc1 (centres undefined) was read as WT yeast gro inh -2.
Cc1ccc(COC(=O)c2ccc3c(c2)C(=O)N(CCCN2CCOCC2)C3=O)cc1 was read as WT yeast gro inh -11.
`CCc1ccc(-c2nc(CN3CCCC(C(=O)NCCc4ccc(OC)c(OC)c4)C3)c(C)o2)cc1` (centres undefined) gave hDAT+cocaine 1.4, bCat KO growth 1.9*, PTEN del growth 3.0* and WT yeast gro inh 6.
